Screens deposited in PubChem BioAssay by National Center for Advancing Translational Sciences (NCATS).
Only some compounds are listed: those with a hit (about 3.8% of all), similar ones and a draw of the others.
Nrf2 inh: Nrf2 qHTS screen for inhibitors; A549 ARE-Fluc reporter, luciferase luminescence, 18-24 h; Potency, µM (doses to about 46 µM), inactives show at the top dose activity change, negative = inhibition, actives largely listed as inhibitors; 2.1% of 360,000 active; AID 504444, 2011; note: % is set by controls: 0 for no effect and ±100 for the full control effect; nearly all actives have a fitted effect of over 60% in size
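Two sequential reads on A549 ARE_Fluc cells exposed to compound for 18-24 h: a CellTiter-Fluor fluorescence read for viability, then a luciferase luminescence read for Nrf2/ARE activity.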
ATXN2 expr inh: Primary qHTS for Inhibitors of ATXN expression; Potency, µM (top dose mostly 57 µM), for the others: top-dose activity change, negative = inhibition, most hits filed as inhibitors; HEK-293 ATXN2-luciferase reporter, luminescence, 24 h; 0.72% of 360,000 active; note: % is set by controls: 0 for no effect and ±100 for the full control effect; nearly all actives have a fitted effect of over 55% in size
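qHTS (up to 57 uM final) was run with 24 h compound exposure of reporter cells at 37 °C. Each well was multiplexed: SteadyGlo luminescence measured ATXN2-luciferase expression after a fluorogenic Gly-Phe-AFC viability readout (25 uM final).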
S2 tox: Viability Counterscreen for Primary qHTS for Inhibitors of ATXN expression; Potency, µM (titrated, usually from 56.7 µM), usual class: cytotoxic; S2 cells (HEK-293 line with an ATXN2-luciferase reporter) viability, CellTiter-Fluor protease fluorescence, 24 h; 0.49% of 400,000 active; note: nearly all actives have a fitted effect of over 40% in size
HepG2 viability: qHTS for Inhibitors of TGF-b: Cytotox Counterscreen. HepG2 CAGA-GFP viability, ATP luminescence, 18 h. Potency, µM (series often up to 46.1 µM), for the others: at the highest dose activity change, negative = cytotoxicity, actives largely listed as cytotoxic. 0.76% of 410,000 active. AID 588856, 2011
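CellTiter-Glo luminescence gave cytotoxicity after 18 hours at 37 degrees C. The cells were HepG2 CAGA-GFP in 1% FBS DMEM, stimulated with 500 pg/mL TGF-beta after compound addition. %Activity was normalised to no-cell wells (complete cell-killing) and DMSO (no toxicity), and curves were fitted and classified.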
A549 tox: Nrf2 qHTS screen for inhibitors: counterscreen for cytotoxicity; 0.16% of 390,000 active; Potency, µM (highest dose often 46 µM), for the others: top-dose activity change, negative = cytotoxicity, hits mostly inhibitors; A549 ARE-Fluc cells, CellTiter-Fluor viability, 18-24 h; note: % is set by controls: 0 for no effect and ±100 for the full control effect
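Cytotoxicity counterscreen: CellTiter-Fluor fluorescence was measured in A549 ARE_Fluc cells after 18-24 h of compound exposure in a concentration series. The subsequent BugLite luminescent read reports ARE-luciferase activity.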
TGFb inhibitor: qHTS for Inhibitors of TGF-b; HepG2 CAGA-GFP TGF-b/SMAD3 reporter, GFP fluorescence, 18 h; TGF-beta stimulated, 500 pg/mL final; Potency, µM (top dose mostly 46.1 µM), for the others: at the highest dose activity, negative = inhibition, actives largely listed as inhibitors; 1.2% of 410,000 active; AID 588855, 2011; note: % is set by controls: 0 for no effect and ±100 for the full control effect; nearly all actives have a fitted effect of over 65% in size
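HEPG2 CAGA-GFP, 1000 cells/well; 2 h settle, 37 C; cpd via pin tool; TGF-b 500 pg/mL final; 18 h, 37 C; GFP imaging ex488/em500-530; %Activity normalised to -TGF-b and +DMSO controls; CRC fit, curve class.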
Active calls of the source: *; i = inactive; ? = inconclusive; . = no result shown; [ ] = dose if it differs, or a comment. Calls come from the whole dose curve; as a rule, active = well fitted curve in the direction sought with a large enough effect; inconclusive = small, poorly fitted or top-dose-only effect, or another doubt; inactive = no such curve, though single readings can be large; an effect the other way counts as inactive or inconclusive. Potency is the fitted concentration of half-maximal effect.

SMILES	Nrf2 inh	ATXN2 expr inh	S2 tox	HepG2 viability	A549 tox	TGFb inhibitor
CC(=O)N1CCCC(c2cc(C(=O)Nc3ccccc3)no2)C1 (stereo not drawn)	.	?	i	-27%	.	4%
CN(Cc1ccc(Cl)c(Cl)c1)C(=O)C1CSC2(C)CCC(=O)N12 (stereo not drawn)	-13%	4%	?	-13%	1%	-25%
CCOc1cc(C(=O)OCc2cc(=O)n3nc(CC)sc3n2)cc(OCC)c1OCC	?	-21%	i	-1%	12%	?
CCOC(=O)Cc1csc(NC(=O)/C=C/c2ccc(Cl)cc2)n1	?	-29%	i	-12%	-10%	-21%
Cc1ccc(-n2c(Cc3ccccc3)n[nH]c2=S)c(C)c1	13µM*	-8%	i	-7%	2%	-8%
COc1ccc(C(=O)Nc2ccc(-c3ccc(C)o3)cc2)cc1S(=O)(=O)N1CCOCC1	18µM*	?	i	-29%	?	-19%
O=C(Nc1nc2cc3c(cc2s1)OCO3)C1=COCCO1	?	?	i	8.9µM*	-7%	-3%
CCOC(=O)C1=C(CN2CCN(C(=O)c3ccco3)CC2)NC(=O)NC1c1ccc(OC)cc1 (stereo not drawn)	?	.	i	11%	1%	-6%
Cn1c(COc2ccc(Cl)cc2)nnc1SCc1ncc(-c2ccccc2)o1	16µM*	?	i	-68%	-30%	?
CS(=O)(=O)c1ccc(C(=O)OCC(=O)NC23CC4CC(CC(C4)C2)C3)cc1[N+](=O)[O-]	-4%	?	?	-99%	-8%	?
CC(C)n1cnc2c(NCCCCCCNC(=O)OC(C)(C)C)nc(NCCO)nc21	.	14µM*	.	.	.	.
Cc1ccc(OCC(=O)NNc2c3ccccc3nc3ccccc23)cc1	18µM*	?	?	-29%	?	-49%
O=C(Nc1ccc(F)cc1)C1CCCN(S(=O)(=O)c2cccc3cccnc23)C1 (stereo not drawn)	?	-21%	?	-6%	-14%	-1%
C=Cc1ccc(Cn2c(C(=O)O)c(CNCCc3ccccc3)c3ccc(C)cc32)cc1	?	?	22µM*	-111%	?	?
Cc1nc(N2CCCC2)c2c(C(=O)N3CCN(c4cc(Cl)ccc4C)CC3)c(C)oc2n1	?	.	.	-16%	?	?
Cc1ccc(CN2CCC(C)(Oc3cccc(Cl)c3)C2)cc1 (stereo not drawn)	.	-26%	i	-11%	.	-9%
O=C(NC(c1ccccc1)c1ccc2ccccc2n1)C1CCN(Cc2ccc(Oc3ccccc3)cc2)CC1 (stereo not drawn)	.	-26%	?	-16%	.	?
COc1cccc(CNC(=O)C2CCN(S(=O)(=O)c3ccc4c(c3)NC(=O)C(C)S4)CC2)c1 (stereo not drawn)	18µM*	-6%	i	-16%	-5%	?
C[C@@H]1CN([C@H](C)CO)C(=O)c2c(c3ccccc3n2C)-c2ccccc2CO[C@H]1CN(C)Cc1ccc(C(F)(F)F)cc1	.	?	28µM*	20µM*	.	?
Cc1ccc(NC(=O)CSc2ncccn2)cc1F	19%	.	i	-9%	4%	-8%
CC(=O)c1cccc(NC(=O)c2ccc([N+](=O)[O-])o2)c1	?	-18%	?	-90%	-7%	?
COc1ccc2c(c1)[nH]c1c(N3CCSCC3)ncnc12	21µM*	?	i	-30%	?	0%
COc1ccc(-c2nc(CNC(=O)Nc3ccccc3)c(C)o2)cc1	.	-5%	i	-4%	-12%	-3%
CCCCC(CC)CO (stereo not drawn)	-9%	-2%	i	-21%	8%	2%
COCCCNC(=O)CCCN1C(=O)CCn2nc(-c3cn(C)c4ccccc34)cc21	.	14%	i	-5%	-8%	1%
SMILES	Nrf2 inh	ATXN2 expr inh	S2 tox	HepG2 viability	A549 tox	TGFb inhibitor
Cc1c(Cl)ccc2sc(N3CCN(C(=O)CS(=O)(=O)c4ccccc4)CC3)nc12	.	20µM*	?	-43%	2%	10µM*
COc1cc(OC)cc(C(=O)Nc2ccc3nc4c(c(Nc5ccc(OC)c(OC)c5)c3c2)CCCC4)c1	4%[9.27 µM]	20µM*	28µM*	16µM*	1%	13µM*
CCc1ccc(NC(=O)C(=O)NCCOc2ccccc2Cl)cc1	-2%	-4%	i	7%	-7%	18%
CCN(CC)C(=O)c1ccc2c(c1)N(Cc1c(F)cccc1Cl)C(=O)c1ccccc1S2	-27%	?	i	-5%	-15%	16µM*
CC(=O)Nc1ccc(S(=O)(=O)Nc2ccc3nc(C)sc3c2)cc1	16µM*	-22%	i	-9%	-15%	-3%
O=C(CN1C(=O)CCc2cc(S(=O)(=O)N3CCOCC3)ccc21)NCc1ccccc1Cl	.	14%	i	-15%	0%	-23%
Nc1ccc(C(=O)N/N=C\c2cc(N=Nc3cccc4ccccc34)ccc2O)cc1	?	5.6µM*	?	-10%	?	-31%
COc1ccc(-c2noc(CCC(=O)NC3CCCCC3)n2)cc1	16µM*	2%	?	1%	-11%	15%
COc1ccc(C(=O)N=C2SC3CS(=O)(=O)CC3N2Cc2ccc(F)cc2)cc1 (stereo not drawn)	?	-9%	i	3%	-9%	0%
CCN(CC)c1ccc(NC2=C(Cl)C(=O)c3ccccc3C2=O)cc1	?	20µM*	10µM*	-50%	21µM*	?
COc1ccccc1N1CCN(Cc2cc(COC(C)C)c3cccnc3c2O)CC1	?	.	.	2.8µM*	-3%	2.2µM*
COc1ccccc1C(=O)NNC(=O)C1CCCO1 (stereo not drawn)	10%	17%	i	-6%	5%	-4%
Clc1ccc(OCCn2cnc(Cl)c2Cl)cc1	-4%	30%	i	-3%	0%	-15%
C[C@H]1NCc2cc(-c3ccc4c(=O)c(C(=O)O)cn(C5CC5)c4c3OC(F)F)ccc21	.	5%[25.6 µM]	i	.	.	.
COc1ccc(-c2sc3cc(OC)ccc3c2-c2ccc(OCCN3CCCCC3)cc2)cc1	.	22µM*	.	.	.	.
COc1ccc(CC(=O)Nc2ccc(F)c(F)c2F)cc1S(=O)(=O)N1CCOCC1	5%	12%	i	13%	0%	-1%
O=c1c2sc3ccccc3c2n(Cc2ccccc2F)c(=O)n1Cc1ccccc1	2%	-5%	i	0%	2%	7%
